Source: PubChem BioAssay AID1578 (Sanford-Burnham Center for Chemical Genomics, 2009)
Values joined by “and” are separate entries in the source; they are usually repeats but may differ in a detail not shown here. Identical values can stand only once. Hit rate of the full screen: of about 290,000 compounds, about 3,000 (1%) were called active. Rule as the data show it: active = inhibition mostly above about 36% (no sharp cut-off); inactive = mostly below about 34%. The entries come from a sample that favours actives as a whole.

Experiment: NOD1 signaling inhibitors, primary screen, cell-based, luminescence, uHTS (AID 1578);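 also: HEK-293T reporter cells stimulated with the NOD1 agonist gamma-tri-DAP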
Conditions: NOD1-driven NF-kB luciferase reporter cells, at 4 µM, active compounds read high

Row | SMILES | inhibition
1 | C[C@H]1CCCC(=O)CCCCCc2cc(O)cc(O)c2C(=O)O1 | 10.7% (inactive)
2 | COC(=O)C[C@]1(C(=O)OC)CN(C#N)N(c2ccc(Cl)cc2)C12c1ccccc1-c1ccccc12 | 91.6% (active)
3 | Cc1cccc(C)c1NC(=O)c1cccn(Cc2ccc3c(c2)OC(F)(F)O3)c1=O | 21.8% (inactive)
4 | Cc1c(P(=S)(c2ccccc2)c2ccccc2)[n+]2ccccc2n1C | -18.7% (inactive)
5 | CC(=O)[C@@]1(O)CC[C@H]2[C@@H]3CC=C4C[C@@H](O)CC[C@]4(C)[C@H]3CC[C@@]21C | -24.8% (inactive)
6 | CN1C(=O)/C(=C/C=C/c2ccco2)C(=O)NC1=S | -4.7% (inactive)
7 | CN(C)c1ccc(C(=O)N/N=C/C23CC[C@@H](O)CC2(O)CC[C@@H]2[C@@H]3CCC3(C)C(C4=CC(=O)OC4)CCC23O)cc1 (stereo partly drawn) | 45% (active)
8 | O=C(Cc1ccccc1)N1CCN(Cc2cccc(Br)c2)CC1 | 0.2% (inactive)
9 | Cc1cc(C=C2C(=O)NC(=O)NC2=O)c(C)n1-c1ccc2c(c1)OCO2 | 55.3% (inactive)
10 | O=C(Nc1ccc(Cl)cc1C(=O)c1ccccc1)c1ccc(Br)o1 | 37.5% (inactive)
11 | O=C1NC(=O)N(CCc2ccc(F)cc2)C(=O)/C1=C/c1ccco1 | 10.2% (inactive)
12 | Cc1cccc(N2C(=O)NC(=O)/C(=C\C=C\c3ccco3)C2=O)c1 | -6.1% (inactive)
13 | Cc1nn(Cc2ccccc2)c(Cl)c1C(=O)OCC(=O)Nc1cccc2ccccc12 | -17.7% (inactive)
14 | O=c1[nH]c(=S)n(Cc2ccc(F)cc2)c(O)c1C=NCCCn1ccnc1 | -9.5% (inactive)
15 | Cc1c(N=Nc2c(O)[nH]c(=S)[nH]c2=O)c(=O)n(-c2ccccc2)n1C | 12.7% (inactive)
16 | COc1ccc(CCN(C)Cc2ccc(F)cc2F)cc1OC | -4.5% (inactive)
17 | Cc1ccc(CN(Cc2ccccc2)C(=S)NCC(=O)N2CCC3(CC2)OCCO3)o1 | -33.5% (inactive)
18 | C/C(=N\N1CCCCCC1)c1c(O)n(C)c(=O)n(C)c1=O | -4.6% (inactive)
19 | Cc1cccnc1-n1c(-c2ccco2)nc2ccccc2c1=O | -8.5% (inactive)
20 | O=C1NC(=O)N(c2ccccc2)C(=O)/C1=C/c1ccoc1 | -13.5% (inactive)
21 | COc1ccc(OC)c(NP(=O)(Oc2ccccc2)Oc2ccccc2)c1 | -6.6% (inactive)
22 | CCC(=O)c1cn(Cc2ccccc2C#N)c2ccccc12 | 8.5% (inactive)

Row | SMILES | inhibition
23 | CC1CCC(C(C)C)C(OP(N)(=O)c2ccccc2)C1 (stereo not drawn) | 12.7% (inactive)
24 | CCCCOP(=O)(OCCCC)/C(C#N)=C(/C)O | -14.2% (inactive)
25 | Cc1ccc(C)c(NP(=O)(Oc2ccccc2)Oc2ccccc2)c1 | 48.1% (active)
26 | O=c1cccc2n1CC1CC2CN(C(c2cccc(F)c2)c2sc3ncnn3c2O)C1 (stereo not drawn) | -12.7% (inactive)
27 | N#CC(C#N)=NNc1ccc(-n2ccc(C(F)(F)F)n2)cc1 | 36.7% (active)
28 | CC(C)n1c(=O)c(C=Nc2ccc(S(N)(=O)=O)cc2)c(O)n(Cc2ccco2)c1=O | -37.7% (inactive)
29 | CN(C)CC1Oc2ccccc2OC1(O)c1ccccc1 (stereo not drawn) | 56.4% (active)
30 | O=[N+]([O-])c1ccc(NC2CCN(Cc3ccccc3)CC2)c2ccncc12 | -6.9% (inactive)
31 | CC(C)(C)c1cc([N+](=O)[O-])cc(C(C)(C)C)c1O | 67.8% (active)
32 | N#CC(C#N)=NNc1ccc(S(N)(=O)=O)cc1 | -10.8% (inactive)
33 | COc1ccc(-n2nc(C(=O)NCC(=O)N3CCC4(CC3)OCCO4)c3ccccc3c2=O)cc1 | -47.4% (inactive)
34 | Cc1cc(C=C2C(=O)NC(=S)NC2=O)c(C)n1C1CCCC1 | 24.9% (inactive)
35 | O=C(CN1CC(c2ccccc2)CC1=O)Nc1ccc(F)cc1 (stereo not drawn) | -14.5% (inactive)
36 | O=Cc1cn(Cc2ccccc2F)c2ccccc12 | 30.3% (inactive)
37 | CCN(CC)S(=O)(=O)c1ccc(NN=C(C#N)C#N)cc1 | 9.7% (inactive)
38 | COc1ccc(C(=O)N/N=C/C23CC[C@@H](O)CC2(O)CC[C@@H]2[C@@H]3CCC3(C)C(C4=CC(=O)OC4)CCC23O)cc1 (stereo partly drawn) | 12.5% (inactive)
39 | CC(C)=CCc1c(O)cc2c(c1O)C(=O)CC(c1ccc(O)cc1)O2 (stereo not drawn) | 5.8% (inactive)
40 | Cc1cc(N2CCCCC2)ccc1C=C1C(=O)N(C)C(=S)N(C)C1=O | -10.1% (inactive)
41 | CC(=NCCCN1CCOCC1)c1c(O)n(-c2ccccc2C)c(=O)[nH]c1=O | -51.5% (inactive)
42 | Cn1cc(/C=C2\C(=O)NC(=O)N(c3ccccc3)C2=O)c2ccccc21 | -3.2% (inactive)
43 | C=C(C)Cn1c(=O)n(CC2CS2)c2ccccc21 (stereo not drawn) | 8.9% (inactive)
44 | CC(C)c1ccc(N2C(=O)NC(=O)/C(=C/C=C/c3ccco3)C2=O)cc1 | 56.9% (inactive)

Row | SMILES | inhibition
45 | COc1cccc(Oc2coc3cc(OC(=O)N(C)C)ccc3c2=O)c1 | 6.2% (inactive)
46 | O=Cc1cn(Cc2c(F)cccc2Cl)c2ccccc12 | 66% (active)
47 | C[C@]12CC[C@H]3C(CCC4(O)CC(O)CC[C@]34C=O)C1=CC[C@H]2c1ccc(=O)oc1 (stereo partly drawn) | 60.3% (active)
48 | COc1ccccc1[As](=O)(O)CC(O)COc1ccc(Cl)cc1Cl (stereo not drawn) | -11% (inactive)
49 | CCOC(=O)C1=C(N)OC2=C(C(=O)CCC2)C12C(=O)N(C)c1ccccc12 (stereo not drawn) | -7.5% (inactive)
50 | C=CCn1c(O)c(/C=C2/C=CC=N2)c(=O)[nH]c1=O | -27.6% (inactive)
51 | O=C(CN1CC=C(c2ccccc2)CC1)Nc1c(Cl)cccc1Cl | 30.6% (inactive)
52 | Cc1cc(C=C2C(=O)NC(=S)NC2=O)c(C)n1-c1ccc2c(c1)OCO2 | 104% (active)
53 | CC(C)c1oc(=O)cc2c1[C@@H](O)[C@H]1OC(=O)[C@@]3(C)CC[C@@H](O)[C@@]2(C)C13 (stereo partly drawn) | -5.4% (inactive)
54 | CC1CCC[C@H](O)CCCCCc2cc(O)cc(O)c2C(=O)O1 (stereo partly drawn) | -20.3% (inactive) and 0.8% (inactive)
55 | COc1ccc(Cl)cc1C(=O)C1CCCN(Cc2cnc(C)s2)C1 (stereo not drawn) | -27.2% (inactive)
56 | CC(C)(C)NC(=S)/N=C(\N)N[N+](=O)[O-] | -21.7% (inactive)
57 | O=C(COc1ccccc1)NCCc1cnc[nH]1 | 3.5% (inactive)
58 | CC1CCN(S(=O)(=O)c2ccc(NN=C(C#N)C#N)cc2)CC1 | -29.8% (inactive)
59 | Cc1ccc(OCC(=O)N2CCN(C3CCC(c4ccccc4)CC3)CC2)cc1 (stereo not drawn) | -32.4% (inactive)
60 | O=c1[nH]c(=O)n(-c2ccccc2)c(O)c1/C=C1/C(c2ccccc2)=Nc2ccccc21 | 81.6% (active)
61 | Cc1[nH]c2ccccc2c1C(=O)C(=O)N1CCC2(CC1)OCCO2 | -23.7% (inactive)
62 | CC1(C)C[C@H]2C=C(C=O)[C@]3(C=O)C[C@]3(C)[C@H]2C1 | 106% (active)
63 | CC(C)c1ccc(N2C(=O)NC(=O)/C(=C\C=C\c3ccco3)C2=O)cc1 | 78.9% (active)
64 | CN1CCC(c2c[nH]c3ccccc23)C1 (stereo not drawn) | 34.9% (active)
65 | O=C(NC(Cc1cnc[nH]1)C(=O)O)c1ccccc1 (stereo not drawn) | -20.8% (inactive)
66 | O=C1NC(=O)C(=Cc2ccc3ccccc3c2)C(=O)N1 | -4.2% (inactive)

Row | SMILES | inhibition
67 | CNc1ccc2oc(C[C@H]3O[C@@]4(CC[C@H]3C)O[C@H]([C@H](C)C(=O)c3ccc[nH]3)[C@H](C)C[C@H]4C)nc2c1C(=O)O | 76.2% (active)
68 | CC(C)c1ccc(NC(=O)CCNC(=O)N2C[C@H]3C[C@@H](C2)c2cccc(=O)n2C3)cc1 | -6.2% (inactive)
69 | O=C(Cc1ccccc1)Oc1cccc(-n2cnnn2)c1 | -14.2% (inactive)
70 | O=C(C1CCCN(S(=O)(=O)c2cccc3nsnc23)C1)N1CCC2(CC1)OCCO2 (stereo not drawn) | -9.3% (inactive)
71 | CN1CCN(/N=C/c2c[nH]c3ccccc23)CC1 | -2.1% (inactive)
72 | O=[N+]([O-])c1ccc(NC2CCCC2)c2ccncc12 | 40.7% (inactive)
73 | O=C(Cn1nc(-c2ccc(Cl)cc2)ccc1=O)N1CCC2(CC1)OCCO2 | -21% (inactive)
74 | C=C(CO)CC1CC(O)[C@]2(C)OC3CC4OC5C[C@]6(C)O[C@]7(C)CCC8OC9C[C@]%10(C)OC%11C(C)=CC(=O)OC%11CC%10OC9C[C@@H](C)C8OC7CC6O[C@]5(C)C/C=C\C4OC3CC2O1 (stereo partly drawn) | -6.2% (inactive)
75 | Cc1cccc(CN2CCCN(Cc3ccc(Cl)cc3)S2(=O)=O)c1 | 2.2% (inactive)
76 | O=c1c2ccccc2nc(-c2ccccc2)n1-c1ccccc1O | -8.3% (inactive)
77 | COCc1cc(OC(=O)N(C)C)nc2c1c(C)nn2C | -6.7% (inactive)
78 | COC(=O)[C@@H]1[C@@H](C(=O)OC)C2(c3ccccc3-c3ccccc32)N(c2ccc(Cl)cc2)N1C#N | -7.2% (inactive)
79 | CN1CCC2(O)OCCCC2C1 (stereo not drawn) | 4.3% (inactive)
80 | Cc1cc(C)cc(N2C(=O)NC(=O)/C(=C\C=C\c3ccco3)C2=O)c1 | 67.1% (inactive)
81 | CCCCOC(=O)C1=C(N)OC2=C(C(=O)CCC2)[C@]12C(=O)N(C)c1ccccc12 | 2.2% (inactive)
82 | CC(=O)N1N=C2C3CCN(CC3)C2C1c1ccc(C)cc1 (stereo not drawn) | -23.8% (inactive)
83 | O=C(Nc1cccc(C(F)(F)F)c1)c1cccn(Cc2ccc3c(c2)OC(F)(F)O3)c1=O | 35.6% (inactive)
84 | COC(=O)C1=Nc2ccccc2/C1=C\c1c(O)n(-c2ccc(Br)cc2)c(=O)[nH]c1=O | 56.2% (inactive)
85 | CCCC(C)n1[nH]c(=O)c2c1NC(=O)CSC2c1ccccc1 (stereo not drawn) | -4.2% (inactive)
86 | O=C(NCc1ccccc1)c1cccn(Cc2ccccc2)c1=O | 2.3% (inactive)
87 | CCOc1ccccc1Oc1coc2cc(OC(=O)N(C)C)ccc2c1=O | 0.4% (inactive)
88 | COC(=O)C(C)Oc1cc(C)cc2oc(=O)c3c(c12)CCCC3 (stereo not drawn) | -9.2% (inactive)

Row | SMILES | inhibition
89 | NC1=C([N+](=O)[O-])C(c2ccc3c(c2)OCO3)c2c(c3ccccc3oc2=O)O1 (stereo not drawn) | -6% (inactive)
90 | CNCC(C)c1ccccc1 (stereo not drawn) | -8.7% (inactive)
91 | CC(C)[C@]12O[C@H]1[C@@H]1O[C@]13[C@]1(O[C@H]1C[C@H]1C4=C(CC[C@@]13C)C(=O)OC4)[C@@H]2O | 107% (active)
92 | O=C1CN(C(=O)CN2CCCCC2)C(c2ccccc2)c2cc(Br)ccc2N1 (stereo not drawn) | -24.1% (inactive)
93 | Cc1cccnc1-n1c(-c2ccccc2)nc2ccccc2c1=O | -2.5% (inactive)
94 | CN1CC(C(=O)c2ccc(Cl)cc2)C(c2ccccc2F)C1 (stereo not drawn) | -15.7% (inactive)
95 | O=C1NC(=O)N(CCc2ccc(F)cc2)C(=O)/C1=C/c1cccs1 | 12.9% (inactive)
96 | O=C(CCCc1ccccc1)NCCc1cnc[nH]1 | -15.9% (inactive)
97 | Cc1nc2cc(C(F)(F)F)ccc2n1C1CCN(Cc2nnnn2Cc2ccc3c(c2)OCO3)CC1 | 62.6% (active)
98 | C=C(C=O)C[C@@H]1C[C@H](O)C2OC3C[C@]4(C)OC5/C=C\CC6OC7C(CC=CCC6OC5CCCC4OC3CC2O1)OC1CC2OC3CC(=O)OC3C[C@@H](C)C[C@@]2(C)OC1C[C@@H]7C (stereo partly drawn) | 76% (active)
99 | Fc1cccc(CN2CCN(c3ccc(Cl)cc3)CC2)c1 | -10.4% (inactive)
100 | CC(C)C(=O)Nc1nnc(CCN(CCc2nnc(NC(=O)C(C)C)s2)[N+](=O)[O-])s1 | 0.8% (inactive)
101 | O=C(NC1(C(F)(F)F)Oc2ccc(Cl)cc2O1)N1CCC2(CC1)OCCO2 (stereo not drawn) | 5% (inactive)
102 | CNS(=O)(=O)c1ccc(N=Cc2c(O)n(-c3cccc(C)c3)c(=O)[nH]c2=O)cc1 | -26.7% (inactive)
103 | Cn1cnnc1Sc1cc(N2CCNCC2)ccc1[N+](=O)[O-] | -17.2% (inactive)
104 | Clc1cccc(Cl)c1C1N2CCCN12 (stereo not drawn) | 8.1% (inactive)
105 | CCN1C(=O)C(=C/C=C/c2ccco2)C(=O)N(CC)C1=S | -25.5% (inactive)
106 | O=C(Nc1ccc(C(F)(F)F)cc1)c1cccn(Cc2ccc3c(c2)OC(F)(F)O3)c1=O | 59.7% (active)
107 | CCOP(=O)(OCC)c1cc(C)c(O)c(C(C)(C)C)c1 | -1.1% (inactive)
108 | O=C1NC(=S)NC(=O)C1=Cc1cccc2cc3ccccc3cc12 | 59.4% (active)
